Here are results for eight compounds from PubChem BioAssay (NCI).

Some test systems named below: NCI-H23 lung; NCI-H226 lung; NCI-H322M lung; HOP-62 NSCLC; NCI-H460 lung; HOP-92 NSCLC; NCI-H522 lung; A549/ATCC NSCLC; 786-0 renal; COLO 205 colon; DU-145 prostate; K-562 leukemia; MALME-3M melanoma; MDA-MB-231 breast; RXF 393 renal; SF-268 CNS; SF-295 CNS; SF-539 CNS; UACC-257 melanoma; M14 melanoma.
Test in all cases: NCI-60 one-dose screen, 48 h (100 = growth as untreated, 0 = no growth, -100 = all killed)
Holding throughout (details): 10 µM unless noted

SMILES strings stand for the structures. The panel holds about 83,000 compounds, 20% with a hit somewhere; the sample as a whole holds those more often.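 In brief: 96-well plates, 48 h treatment, single concentration, percent growth endpoint.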 Unmarked numbers belong to inactive results. Calls of active or inactive are those of the source. The calls were made as follows: active = growth percent below 10; inactive = the rest.

Turning to `CC1(C)O[C@H]2OC3CCC(=O)CC3(O)[C@H]2O1` (stereo not given in full), the growth with NCI-H23 lung is 99.2%; in the assay on NCI-H226 lung it was 102%; in the assay on NCI-H322M lung, 101%; in the assay with HOP-62 NSCLC, 95.8%; in the assay with NCI-H460 lung, 101%; in the assay on HOP-92 NSCLC, 79.8%. The growth in the assay on NCI-H522 lung is 92.4%; in the assay on A549/ATCC NSCLC, 95.9%; in the assay on 786-0 renal it was 99.5%; with COLO 205 colon, 105%; in the assay with DU-145 prostate it was 107%; with K-562 leukemia it was 94.8%. The growth in the assay on MALME-3M melanoma is 104%; in the assay with MDA-MB-231 breast, 113%; with RXF 393 renal, 104%; in the assay with SF-268 CNS it was 99.3%; in the assay with SF-295 CNS it was 110%; in the assay on SF-539 CNS, 105%. Besides, the values for the growth with UACC-257 melanoma and in the assay on M14 melanoma were 96.5% and 99.9%, respectively.
Consider `COc1ccc(-c2ccc(-c3ccc(C(=N)N)cn3)s2)cc1`, for which the growth with NCI-H23 lung was 98.8%; in the assay with NCI-H226 lung it was 84.5%; with NCI-H322M lung, 91.9%; with HOP-62 NSCLC it was 90%; in the assay with NCI-H460 lung it was -22.6% (active); in the assay on HOP-92 NSCLC, 80%. In addition, the growth was 82.4% in the assay on NCI-H522 lung; 63.6% in the assay with A549/ATCC NSCLC; 99.7% with 786-0 renal; 62.4% in the assay on COLO 205 colon; 64.2% with DU-145 prostate; 0.33% (active) in the assay on K-562 leukemia. Moreover, the growth was 102% in the assay with MALME-3M melanoma; 87.7% in the assay with MDA-MB-231 breast; 97.8% in the assay with RXF 393 renal; 99% in the assay on SF-268 CNS; 104% in the assay with SF-295 CNS; 94.3% in the assay with SF-539 CNS. Also, the growth in the assay with UACC-257 melanoma was 102%; with M14 melanoma, 101%.
As for `Cn1cc(/C=C2/C(=O)Nc3ccccc32)c2ccccc21`, the growth in the assay on NCI-H23 lung is 73.4%; in the assay with NCI-H226 lung it was 70.6%; in the assay on NCI-H322M lung, 91.5%; in the assay on HOP-62 NSCLC it was 76.8%; with NCI-H460 lung, 92.4%; in the assay with HOP-92 NSCLC it was 87.4%. In addition, the growth is 77.8% with NCI-H522 lung; 86.2% with A549/ATCC NSCLC; 98.4% in the assay with 786-0 renal; 91.7% with COLO 205 colon; 99.1% in the assay with DU-145 prostate; 96.7% in the assay with K-562 leukemia. In addition, the growth in the assay with MALME-3M melanoma is 94.5%; in the assay on MDA-MB-231 breast, 109%; in the assay on RXF 393 renal it was 96.7%; in the assay with SF-268 CNS it was 84.5%; in the assay with SF-295 CNS, 108%; with SF-539 CNS it was 80%. Also, the values for the growth in the assay with UACC-257 melanoma and in the assay with M14 melanoma were 95.9% and 92.3%, respectively.
For the compound `CS(=O)(=O)Cc1cnc(C2OCCO2)s1`, the growth in the assay on NCI-H23 lung is 107%; with NCI-H226 lung, 96.4%; in the assay on NCI-H322M lung, 100%; with HOP-62 NSCLC, 113%; in the assay on NCI-H460 lung it was 112%; with HOP-92 NSCLC it was 82.4%. The growth with NCI-H522 lung was 88.7%; with A549/ATCC NSCLC it was 94.8%; in the assay on 786-0 renal it was 104%; in the assay on COLO 205 colon it was 116%; in the assay on DU-145 prostate, 106%; with K-562 leukemia it was 125%. The growth in the assay on MALME-3M melanoma is 92.7%; in the assay with MDA-MB-231 breast, 109%; in the assay on RXF 393 renal it was 116%; in the assay on SF-268 CNS, 93.1%; in the assay with SF-295 CNS it was 98%; in the assay with SF-539 CNS, 94.7%. The growth in the assay on UACC-257 melanoma is 98.8%; with M14 melanoma, 99.9%.
Regarding `C=CCn1c(SCC(=O)Nc2ccc(C(=O)/C=C/c3cc(OC)c(OC)c(OC)c3)cc2)nnc1-c1cc(-c2ccc(OC)cc2)nc2ccccc12`, the growth with NCI-H23 lung was 93.4%; in the assay on NCI-H226 lung it was 94%; with NCI-H322M lung it was 97.5%; with HOP-62 NSCLC it was 96.5%; in the assay on NCI-H460 lung it was 88.9%; in the assay with HOP-92 NSCLC, 77.4%. In addition, the growth was 86.3% in the assay with NCI-H522 lung; 98.1% with A549/ATCC NSCLC; 88.7% in the assay with 786-0 renal; 104% with COLO 205 colon; 96.5% in the assay with DU-145 prostate; 83.1% with K-562 leukemia. In addition, the growth is 95.3% with MALME-3M melanoma; 76.8% with MDA-MB-231 breast; 89.5% in the assay on RXF 393 renal; 91.4% in the assay on SF-268 CNS; 106% in the assay on SF-295 CNS; 90.9% in the assay on SF-539 CNS. In addition, the growth in the assay on UACC-257 melanoma is 100%; in the assay on M14 melanoma, 107%.
Take `CCCCCCNc1nc(NCCCCCC)c2[nH]c(NCCCCCC)nc2n1`: the growth was 48.2% with NCI-H23 lung; 92.1% with NCI-H226 lung; 1.94% (active) in the assay with NCI-H322M lung; 75.7% in the assay on HOP-62 NSCLC; 48.1% in the assay with NCI-H460 lung; -12.9% (active) with HOP-92 NSCLC. The growth in the assay with NCI-H522 lung is -42% (active); in the assay on A549/ATCC NSCLC, 7.63% (active); with 786-0 renal, 68.2%; with COLO 205 colon it was -2.12% (active); with DU-145 prostate, 84.6%; in the assay on K-562 leukemia, -19.2% (active). For the same compound, the growth in the assay with MALME-3M melanoma was 60.8%; with MDA-MB-231 breast, -2.45% (active); with RXF 393 renal it was 81%; with SF-268 CNS, 52.5%; in the assay with SF-295 CNS, 70.3%; with SF-539 CNS it was 82.6%. For the same compound, the growth was 104% in the assay with UACC-257 melanoma and 79.5% with M14 melanoma.
`CCOC(=O)CSc1nc2sc3c(c2c(=O)n1-c1ccc([N+](=O)[O-])cc1)CCCCC3`: the growth in the assay on NCI-H23 lung is 74.5%; in the assay on NCI-H226 lung, 98.8%; in the assay with NCI-H322M lung it was 77.2%; with HOP-62 NSCLC it was 47.7%; in the assay with NCI-H460 lung it was 48.1%; in the assay on HOP-92 NSCLC it was 80.3%. Besides, the growth in the assay on NCI-H522 lung was 68.8%; in the assay with A549/ATCC NSCLC, 66.1%; with 786-0 renal it was 71.3%; with COLO 205 colon, 82.8%; with DU-145 prostate, 63.5%; in the assay on K-562 leukemia it was 75.2%. The growth in the assay with MALME-3M melanoma was 77.7%; with MDA-MB-231 breast it was 50.4%; with RXF 393 renal, 76.8%; in the assay on SF-268 CNS it was 71.2%; in the assay on SF-295 CNS, 59.3%; in the assay on SF-539 CNS, 58.3%. Moreover, the growth in the assay on UACC-257 melanoma is 89%; in the assay on M14 melanoma, 75.3%.
Take `O=C(N/N=C/c1ccc([N+](=O)[O-])cc1)c1ccc2nc(-c3ccc(Cl)cc3)[nH]c2c1`: the growth in the assay on NCI-H23 lung is 16.2%; with NCI-H226 lung, 54.8%; in the assay on NCI-H322M lung, 70.1%; in the assay with HOP-62 NSCLC it was 44.8%; with NCI-H460 lung it was 5.44% (active); with HOP-92 NSCLC, 59.7%. Further, the growth in the assay on NCI-H522 lung was 33%; in the assay with A549/ATCC NSCLC, 34.5%; in the assay with 786-0 renal, 49%; in the assay on COLO 205 colon, 2.28% (active); with DU-145 prostate, 42%; in the assay on K-562 leukemia, 9.68% (active). Also, the growth in the assay on MALME-3M melanoma was 7.79% (active); in the assay with MDA-MB-231 breast, 76.9%; with RXF 393 renal, 31.6%; in the assay on SF-268 CNS, 48.5%; with SF-295 CNS it was 21.7%; in the assay on SF-539 CNS it was 41.7%. Also, the growth with UACC-257 melanoma is 25.1%; in the assay on M14 melanoma it was 25.9%.
